Results reported in the supplement of paper PMC8975748.
Counter-ions that a name gives are not always drawn. ± gives the standard deviation of the averaged measurements.

system: Saccharomyces cerevisiae BY4741 SeMeCo community; experiment: mean cell size (pixel area) (pixels); higher = larger cells; conditions: 10 µM; 24 h; SM minimal medium
Summary of the method: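 In this assay, mean cell pixel area per well was obtained from automated confocal images of paraformaldehyde-fixed yeast analysed in Harmony. The cells were a Saccharomyces cerevisiae BY4741 community with four plasmids, each complementing one auxotrophy and carrying a fluorescent marker, grown for 24 h in SM medium with drug at a final 10 µM in 384-well plates. Values are averaged across 3 replicates. Same SeMeCo high-content imaging drug screen: Selleck FDA-approved drugs at 10 µM, 24 h in SM medium, 384-well plates, 3 replicates.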

SMILES	mean cell size
CN(C)[C@@H]1C(O)=C(C(N)=O)C(=O)[C@@]2(O)C(O)=C3C(=O)c4c(O)ccc(Cl)c4[C@@H](O)[C@H]3C[C@@H]12 [Demeclocycline HCl]	12.5 ± 0.32
CN(C)[C@@H]1C(O)=C(C(N)=O)C(=O)[C@@]2(O)C(O)=C3C(=O)c4c(O)cccc4[C@@](C)(O)[C@H]3[C@H](O)[C@@H]12 [Oxytetracycline Dihydrate]	12.6 ± 0.18
CC(=O)O[C@H]1C[C@@]2(C)[C@@H](C[C@@H](O)[C@H]3[C@@]4(C)CC[C@@H](O)[C@@H](C)[C@@H]4CC[C@@]32C)/C1=C(\CCC=C(C)C)C(=O)O [Fusidine]	12.41 ± 0.032
NS(=O)(=O)c1cc(C(=O)O)c(NCc2ccco2)cc1Cl [Furosemide]	12.5 ± 0.21
CC(=O)[C@@]1(O)CC[C@H]2[C@@H]3CCC4=CC(=O)CCC4=C3[C@@H](c3ccc(N(C)C)cc3)C[C@@]21C [Ulipristal]	12.3 ± 0.16
CN(C)[C@@H]1C(O)=C(C(N)=O)C(=O)[C@@]2(O)C(O)=C3C(=O)c4c(O)ccc(Cl)c4[C@@](C)(O)[C@H]3C[C@@H]12 [Chlortetracycline HCl]	12.4 ± 0.2
C=C1c2cccc(O)c2C(=O)C2=C(O)[C@]3(O)C(=O)C(C(N)=O)=C(O)[C@@H](N(C)C)[C@@H]3[C@@H](O)[C@H]12 [Methacycline HCl]	12.2 ± 0.23
CCC[S+]([O-])c1ccc2[nH]c(NC(=O)OC)nc2c1 (centres undefined) [Albendazole Oxide]	12.4 ± 0.35
CC(C)CCCCC(=O)N[C@@H](CCN)C(=O)N[C@H](C(=O)N[C@@H](CCN)C(=O)N[C@H]1CCNC(=O)[C@H]([C@@H](C)O)NC(=O)[C@H](CCN)NC(=O)[C@H](CCN)NC(=O)[C@H](CC(C)C)NC(=O)[C@@H](Cc2ccccc2)NC(=O)[C@H](CCN)NC1=O)[C@@H](C)O [Polymyxin B sulphate]	11.1 ± 0.33
